{"source": "PubChem BioAssay (NCI)", "key": {"[1]": {"experiment": "NCI Yeast Anticancer Drug Screen. Data for the wt1 strain (AID 149);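 note: 0% = growth of vehicle-treated wt1 cultures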", "details": "S. cerevisiae wt1 strain (SPY 50644) growth inhibition, stronger effect = higher value", "in_short": "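Readout: yeast growth inhibition, normalised to vehicle controls, in the wt1 strain exposed to test compounds.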"}, "[2]": {"experiment": "NCI Yeast Anticancer Drug Screen. Data for the rad50EPP+ strain (AID 151);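 note: 0% = growth of vehicle-treated control cultures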", "details": "S. cerevisiae rad50 mutant strain, stronger effect = higher value", "in_short": "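Compounds were applied to the rad50EPP+ yeast strain, which bears a defined DNA repair alteration, and growth inhibition was determined relative to vehicle-treated cultures.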"}, "[3]": {"experiment": "NCI Yeast Anticancer Drug Screen. Data for the mgt1 strain (AID 153)", "details": "S. cerevisiae mgt1 mutant growth inhibition, stronger effect = higher value", "in_short": "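Strain: mgt1 yeast, one of a set carrying defined DNA damage repair or cell cycle control alterations. Compound-treated growth compared with vehicle.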"}, "[4]": {"experiment": "NCI Yeast Anticancer Drug Screen. Data for the rad50 strain (AID 155);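 note: 0% = growth of vehicle-only cultures of the same strain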", "details": "S. cerevisiae rad50 strain growth inhibition, stronger effect = higher value", "in_short": "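Compounds were tested on a yeast strain with an engineered DNA damage repair alteration; the reported value is growth inhibition normalised to vehicle treatment.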"}, "[5]": {"experiment": "NCI Yeast Anticancer Drug Screen. Data for the mec2-1 strain (AID 157)", "details": "S. cerevisiae mec2-1 strain, stronger effect = higher value", "in_short": "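Strain: mec2-1 (DNA repair/cell cycle alteration). Compound exposure, then growth measured; inhibition expressed relative to vehicle.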"}, "[6]": {"experiment": "NCI Yeast Anticancer Drug Screen. Data for the sgs1 mgt1 strain (AID 161);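 note: 0% = growth of cultures given vehicle only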", "details": "S. cerevisiae sgs1 mgt1 strain, stronger effect = higher value", "in_short": "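Mutant yeast exposed to compound; growth scored against vehicle-only wells.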"}, "[7]": {"experiment": "NCI Yeast Anticancer Drug Screen. Data for the CLN2oe strain (AID 163);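 note: 0% = growth of vehicle-only control cultures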", "details": "S. cerevisiae CLN2oe strain, stronger effect = higher value", "in_short": "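Growth of a genetically modified yeast strain is measured after compound exposure and compared with cultures given vehicle alone.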"}, "[8]": {"experiment": "NCI Yeast Anticancer Drug Screen. Data for the cln2 rad14 strain (AID 165);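 note: 0% = growth equal to vehicle treated cultures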", "details": "S. cerevisiae cln2 rad14 strain, stronger effect = higher value", "in_short": "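Compounds are applied to the cln2 rad14 yeast strain, and growth is then compared with that of vehicle-treated cultures to give inhibition.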"}, "[9]": {"experiment": "NCI Yeast Anticancer Drug Screen. Data for the bub3 strain (AID 167)", "details": "S. cerevisiae bub3 mutant strain, stronger effect = higher value", "in_short": "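Growth of a checkpoint-deficient yeast mutant is measured after compound exposure. Values represent inhibition relative to vehicle.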"}, "[10]": {"experiment": "NCI Yeast Anticancer Drug Screen. Data for the wt2 strain (AID 169);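 note: 0% = growth of vehicle-treated yeast cultures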", "details": "S. cerevisiae wt2 strain growth inhibition, stronger effect = higher value", "in_short": "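This strain belongs to a panel of yeast strains with defined genetic alterations in DNA damage repair or cell cycle control. Compounds are applied, and growth inhibition is measured against vehicle-treated cultures.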"}, "[11]": {"experiment": "NCI Yeast Anticancer Drug Screen. Data for the mlh1 strain (AID 171);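 note: 0% = growth of vehicle-treated control cultures of the same strain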", "details": "S. cerevisiae mlh1 strain growth inhibition, stronger effect = higher value", "in_short": "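Growth of the mutant yeast strain after compound exposure, expressed as inhibition relative to vehicle-only controls.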"}, "[12]": {"experiment": "NCI Yeast Anticancer Drug Screen. Data for the sgs1 strain (AID 173);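 note: 0% = growth of vehicle-only control cultures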", "details": "S. cerevisiae sgs1 mutant, stronger effect = higher value", "in_short": "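Growth of a yeast strain bearing a defined genetic alteration is measured after compound treatment. Inhibition is expressed relative to vehicle-only controls.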"}, "[13]": {"experiment": "NCI Yeast Anticancer Drug Screen. Data for the mlh1 rad18 strain (AID 175)", "details": "S. cerevisiae mlh1 rad18 strain growth inhibition, stronger effect = higher value", "in_short": "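Read-out is yeast growth inhibition, calculated against vehicle-only controls. The compound was applied to a strain engineered with DNA damage repair alterations.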"}, "[14]": {"experiment": "NCI Yeast Anticancer Drug Screen. Data for the rad18 strain (AID 177)", "details": "S. cerevisiae rad18 mutant growth inhibition, stronger effect = higher value", "in_short": "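Growth of the mutant yeast strain after compound exposure, normalised to vehicle-only cultures.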"}, "[15]": {"details": "at 5.0 µM (retest, dose inferred, filed as 0.5)"}, "[16]": {"details": "at 50.0 µM (retest, dose inferred, filed as 5.0)"}}, "note": "“And” between values parts separate entries of the source, which are not always exact repeats. Identical values can stand only once. About 79,000 compounds went through this panel and 15% of them were active in at least one assay; those are over-represented in the sample as a whole. Some structures have more than one record in an assay (separate samples or runs), and their calls can disagree. The source made the active and inactive calls. Cut-off read from the data, not from the text of the source: active = growth inhibition above about 70%; inactive = the rest."}
{"compound": "O=c1[nH]c2ccc(Cl)cc2o1", "values": [{"measurement": "growth inhibition", "setting": "[1]; at 1.2 µM", "value": "-30% (inactive)"}, {"measurement": "growth inhibition", "setting": "[1]; at 3.7 µM", "value": "-28% (inactive)"}, {"measurement": "growth inhibition", "setting": "[1]; at 11.0 µM", "value": "-33% (inactive)"}, {"measurement": "growth inhibition", "setting": "[1]; at 33.0 µM", "value": "-32% (inactive)"}, {"measurement": "growth inhibition", "setting": "[1]; at 100.0 µM", "value": "-23% (inactive)"}, {"measurement": "growth inhibition", "setting": "[2]; at 1.2 µM", "value": "-43% (inactive)"}, {"measurement": "growth inhibition", "setting": "[2]; at 3.7 µM", "value": "-42% (inactive)"}, {"measurement": "growth inhibition", "setting": "[2]; at 11.0 µM", "value": "-33% (inactive)"}, {"measurement": "growth inhibition", "setting": "[2]; at 33.0 µM", "value": "-52% (inactive)"}, {"measurement": "growth inhibition", "setting": "[2]; at 100.0 µM", "value": "-64% (inactive)"}, {"measurement": "growth inhibition", "setting": "[3]; at 1.2 µM", "value": "-45% (inactive)"}, {"measurement": "growth inhibition", "setting": "[3]; at 3.7 µM", "value": "-37% (inactive)"}, {"measurement": "growth inhibition", "setting": "[3]; at 11.0 µM", "value": "-28% (inactive)"}, {"measurement": "growth inhibition", "setting": "[3]; at 33.0 µM", "value": "-33% (inactive)"}, {"measurement": "growth inhibition", "setting": "[3]; at 100.0 µM", "value": "-23% (inactive)"}, {"measurement": "growth inhibition", "setting": "[4]; at 1.2 µM", "value": "-31% (inactive)"}, {"measurement": "growth inhibition", "setting": "[4]; at 3.7 µM", "value": "-23% (inactive)"}, {"measurement": "growth inhibition", "setting": "[4]; [15]", "value": "47% (inactive) and 1% (inactive)"}, {"measurement": "growth inhibition", "setting": "[4]; at 11.0 µM", "value": "-17% (inactive)"}, {"measurement": "growth inhibition", "setting": "[4]; at 33.0 µM", "value": "-19% (inactive)"}, {"measurement": "growth inhibition", "setting": "[4]; [16]", "value": "98% (active) and 64% (inactive)"}, {"measurement": "growth inhibition", "setting": "[4]; at 50.0 µM", "value": "15.6% (inactive) and 15.7% (inactive)"}, {"measurement": "growth inhibition", "setting": "[4]; at 100.0 µM", "value": "-18% (inactive)"}, {"measurement": "growth inhibition", "setting": "[5]; at 1.2 µM", "value": "-62% (inactive)"}, {"measurement": "growth inhibition", "setting": "[5]; at 3.7 µM", "value": "-70% (inactive)"}, {"measurement": "growth inhibition", "setting": "[5]; [15]", "value": "48% (inactive) and -3% (inactive)"}, {"measurement": "growth inhibition", "setting": "[5]; at 11.0 µM", "value": "-60% (inactive)"}, {"measurement": "growth inhibition", "setting": "[5]; at 33.0 µM", "value": "-47% (inactive)"}, {"measurement": "growth inhibition", "setting": "[5]; [16]", "value": "93% (active) and 68% (inactive)"}, {"measurement": "growth inhibition", "setting": "[5]; at 50.0 µM", "value": "3.9% (inactive) and 2.1% (inactive)"}, {"measurement": "growth inhibition", "setting": "[5]; at 100.0 µM", "value": "-53% (inactive)"}, {"measurement": "growth inhibition", "setting": "[6]; [15]", "value": "6% (inactive) and 1% (inactive)"}, {"measurement": "growth inhibition", "setting": "[6]; [16]", "value": "20% (inactive) and 51% (inactive)"}, {"measurement": "growth inhibition", "setting": "[6]; at 50.0 µM", "value": "15.4% (inactive) and -2.75% (inactive)"}, {"measurement": "growth inhibition", "setting": "[7]; at 1.2 µM", "value": "-25% (inactive)"}, {"measurement": "growth inhibition", "setting": "[7]; at 3.7 µM", "value": "-26% (inactive)"}, {"measurement": "growth inhibition", "setting": "[7]; at 11.0 µM", "value": "-30% (inactive)"}, {"measurement": "growth inhibition", "setting": "[7]; at 33.0 µM", "value": "-34% (inactive)"}, {"measurement": "growth inhibition", "setting": "[7]; at 100.0 µM", "value": "-15% (inactive)"}, {"measurement": "growth inhibition", "setting": "[8]; [15]", "value": "46% (inactive) and 2% (inactive)"}, {"measurement": "growth inhibition", "setting": "[8]; [16]", "value": "53% (inactive) and 43% (inactive)"}, {"measurement": "growth inhibition", "setting": "[8]; at 50.0 µM", "value": "23.1% (inactive) and -1.85% (inactive)"}, {"measurement": "growth inhibition", "setting": "[9]; at 1.2 µM", "value": "-15% (inactive)"}, {"measurement": "growth inhibition", "setting": "[9]; at 3.7 µM", "value": "-1% (inactive)"}, {"measurement": "growth inhibition", "setting": "[9]; [15]", "value": "57% (inactive) and 20% (inactive)"}, {"measurement": "growth inhibition", "setting": "[9]; at 11.0 µM", "value": "7% (inactive)"}, {"measurement": "growth inhibition", "setting": "[9]; at 33.0 µM", "value": "71% (active)"}, {"measurement": "growth inhibition", "setting": "[9]; [16]", "value": "92% (active) and 96% (active)"}, {"measurement": "growth inhibition", "setting": "[9]; at 50.0 µM", "value": "87.3% (active) and 92% (active)"}, {"measurement": "growth inhibition", "setting": "[9]; at 100.0 µM", "value": "92% (active)"}, {"measurement": "growth inhibition", "setting": "[10]; at 1.2 µM", "value": "-27% (inactive)"}, {"measurement": "growth inhibition", "setting": "[10]; at 3.7 µM", "value": "-27% (inactive)"}, {"measurement": "growth inhibition", "setting": "[10]; at 11.0 µM", "value": "-31% (inactive)"}, {"measurement": "growth inhibition", "setting": "[10]; at 33.0 µM", "value": "-27% (inactive)"}, {"measurement": "growth inhibition", "setting": "[10]; at 100.0 µM", "value": "-6% (inactive)"}, {"measurement": "growth inhibition", "setting": "[11]; at 1.2 µM", "value": "-41% (inactive)"}, {"measurement": "growth inhibition", "setting": "[11]; at 3.7 µM", "value": "-33% (inactive)"}, {"measurement": "growth inhibition", "setting": "[11]; at 11.0 µM", "value": "-56% (inactive)"}, {"measurement": "growth inhibition", "setting": "[11]; at 33.0 µM", "value": "-41% (inactive)"}, {"measurement": "growth inhibition", "setting": "[11]; at 100.0 µM", "value": "-27% (inactive)"}, {"measurement": "growth inhibition", "setting": "[12]; at 1.2 µM", "value": "-36% (inactive)"}, {"measurement": "growth inhibition", "setting": "[12]; at 3.7 µM", "value": "-47% (inactive)"}, {"measurement": "growth inhibition", "setting": "[12]; at 11.0 µM", "value": "-48% (inactive)"}, {"measurement": "growth inhibition", "setting": "[12]; at 33.0 µM", "value": "-34% (inactive)"}, {"measurement": "growth inhibition", "setting": "[12]; at 100.0 µM", "value": "-22% (inactive)"}, {"measurement": "growth inhibition", "setting": "[13]; [15]", "value": "52% (inactive) and 1% (inactive)"}, {"measurement": "growth inhibition", "setting": "[13]; [16]", "value": "92% (active) and 32% (inactive)"}, {"measurement": "growth inhibition", "setting": "[13]; at 50.0 µM", "value": "24.9% (inactive) and -2.65% (inactive)"}, {"measurement": "growth inhibition", "setting": "[14]; at 1.2 µM", "value": "-39% (inactive)"}, {"measurement": "growth inhibition", "setting": "[14]; at 3.7 µM", "value": "-34% (inactive)"}, {"measurement": "growth inhibition", "setting": "[14]; at 11.0 µM", "value": "-46% (inactive)"}, {"measurement": "growth inhibition", "setting": "[14]; at 33.0 µM", "value": "-38% (inactive)"}, {"measurement": "growth inhibition", "setting": "[14]; at 100.0 µM", "value": "-21% (inactive)"}]}
